Bioassay records: PubChem, Broad Institute
aSyn UTR act = Activators working through SNCA 5'UTR binding (MLPCN); alpha-synuclein 5'UTR reporter, activators screen; activity score, % (tested at 7.5 µM), hits read low; hit rate 7.1% among 300,000; AID 1814; in the data active = activity score below about -60%
The depositor's hits bear a star. The list is a sample of the results.

SMILES	aSyn UTR act
CC(CCc1ccccc1)NC(=O)C(=O)Nc1ccccc1 (configuration not stated)	-149*
Oc1c(C(c2ccccc2Cl)N2CCCC2)ccc2cccnc12 (configuration not stated)	97
Cc1ccc(Oc2ccc(Cl)cc2N)cc1	-85*
CC(=O)Nc1ccc(S(=O)(=O)c2ccc([N+](=O)[O-])cc2)cc1	-72*
COc1ccc2cnn(-c3ccc(OC(F)(F)F)cc3)c(=O)c2c1OC	-90*
NCCCn1c(C(=O)c2ccc(Cl)cc2)c2ccc([N+](=O)[O-])cc2[n+]1[O-]	60
Cc1ccc(CC(=O)Nc2nc3ccccc3s2)cc1	-96*
O=C(c1cc(COc2c(F)cccc2F)on1)N1C[C@H]2CC[C@H]1C2	-114*
C#CCOCCOCCOCCNc1nc(N2CCN(C(=O)CCCCCCCCCCNC(=O)[C@H](CO)n3cc(CCCSC)nn3)CC2)nc(N2CCN(C(=O)CCCCCCCCCCNC(=O)[C@H](CCCCN)n3cc(C[C@@H](C)CC)nn3)CC2)n1	110
COc1ccc2ccccc2c1/C=N/Nc1cccc(C(=O)O)c1	-108*
COc1cccc(N2CCN(C(=O)c3ccc4nc(N5CCCCC5)sc4c3)CC2)c1	-153*
COC(=O)c1ccc(C)c(NC(=O)CN(c2cc(OC)ccc2OC)S(C)(=O)=O)c1	-88*
O=C(Nc1ccc(Cl)cc1)C1C2CCCCC21 (configuration not stated)	-150*
O=C(NCCOc1ccccc1)c1cncc(Br)c1	-92*
CN(C)c1ccc(CCc2ccc(N)cc2)cc1	84
O=C(Nc1ccccn1)c1cc2cc([N+](=O)[O-])ccc2s1	-158*
CC(C)C(=O)Nc1ccc2oc(-c3cc(F)c(F)cc3Cl)nc2c1	-154*
Cc1nc(NC(=O)c2ccccc2)sc1C	-86*
CCOC(=O)c1c(C)[nH]c(C(=O)CSc2nccc(C)n2)c1C	-129*
COC(=O)c1ccc(Sc2ccc(C)cc2)c(N)c1	-141*
Cc1c(N=c2c(=O)c3ccccc3c2=O)c(=O)n(-c2ccccc2)n1C	-140*
O=c1c2ccccc2nc2ccc(NCc3ccco3)nn12	-144*
Cc1cccc(CSc2cn(CC(=O)N3CCOCC3)c3ccccc23)c1	-130*
O=C(Nc1ccc(Oc2cccnc2)cc1)c1ccccc1F	-115*
COc1cccc(/C=N/N=C(\N)c2nonc2N)c1O	-105*
SMILES	aSyn UTR act
C/C(=N\NC(=O)c1ccncc1)c1ccc(NC(=O)c2ccc(Cl)cc2)cc1	-116*
Oc1ccccc1CNc1ccc(Br)cn1	-300*
CCSc1ncnc2c1sc1nc3c(cc12)COC(C)(C)C3	-123*
COCc1nc(-c2ccc(-c3ccc(OC)cc3)nc2OC)no1	-123*
O=C(Nc1nc2c(s1)CCCC2)c1cccnc1	-164*
Cc1ccc2[nH]c(=O)c(-c3nc4cc(C)ccn4c3NCc3ccco3)cc2c1	-78*
CN(C)c1ccc(C(=O)c2ccccc2)cc1	-119*
CC1CCc2nc(NC(=O)CN3CCOCC3)sc2C1 (configuration not stated)	-92*
COc1cc(C(F)(F)F)ccc1C(=O)NCCc1ccco1	-163*
CC1CCN(CCNC(=O)c2ccc3c(=O)n(Cc4ccc(Cl)cc4)c(=S)[nH]c3c2)CC1	98
CCN1/C(=C/C=C/c2oc3ccc4ccccc4c3[n+]2CC)Oc2ccc3ccccc3c21	92
COC(=O)c1sc(-c2ccc(C(C)(C)C)cc2)cc1NC(=O)c1ccccc1C(=O)O	-67*
CCOc1ccc(-c2ccc(SCC(=O)NCC3CCCO3)nn2)cc1 (configuration not stated)	-67*
COc1ccc(OCCn2c(=O)sc3ccccc32)cc1	-142*
Cc1ccc(/C=C2\SC(=S)N(CCC(=O)N3CCOCC3)C2=O)cc1	-64*
Cc1cccc(OCCn2nnc3ccccc32)c1C	-180*
Cc1ccc(-c2csc(-c3ccncc3)n2)cc1	-213*
O=C(Oc1ccc(-c2cnc3ccccc3n2)cc1)c1ccc(Cl)c([N+](=O)[O-])c1	-129*
O=C(CCl)NCc1cc(-c2ccc(Cl)cc2)no1	-65*
O=C(Nc1ccc2c(c1)OCO2)c1cncc(Br)c1	-191*
O=C(CCC1CCCC1)Nc1ccc(Br)cn1	-197*
CCOC(=O)N1CCN(C(=O)c2ccc(C#CC3(O)CCCCC3)cc2)CC1	-64*
O=[N+]([O-])c1ccccc1S(=O)(=O)c1ccccc1[N+](=O)[O-]	-62*
Cc1ccc(/C(N)=N/OC(=O)N2CCOCC2)cc1	-62*
Oc1c(C=C2N=c3ccccc3=N2)sc(=S)n1-c1ccc(F)cc1	-65*
SMILES	aSyn UTR act
Cc1cccn2c(=O)c3cc(C(=O)N4CCCCC4)sc3nc12	-64*
CN1N=C(C(=O)Nc2ccc3c(c2)CCC3)CCC1=O	-140*
COc1ccc(OCC(=O)c2c[nH]c3ccccc23)cc1	-90*
Cn1ncc(Cl)c1C(=O)Nc1ccc(Cl)cn1	-114*
Cc1cccc2[nH]c(-c3ccc(NC(=O)c4ccco4)cc3)nc12	-225*
CCOC(=O)C1CCCN(C(=O)CC(C)c2ccccc2)C1 (configuration not stated)	-115*
Cc1ccsc1/C=N/Nc1ncc(Cl)cc1Cl	-71*
O=C(Cn1cc(C(F)(F)F)ccc1=O)NCc1ccc(F)cc1	-75*
O=C1CN(c2nc(-c3cccnc3)nc3scc(-c4ccccc4)c23)CCN1	-90*
O=[N+]([O-])c1ccccc1/C=N/NC1=NCCCCC1	-173*
O=C(Nc1ccc2c(c1)CCC2)c1ccccc1Br	-129*
CCOC(=O)c1ccc(NC(=O)c2ccccc2[N+](=O)[O-])cc1	-76*
CC(C)c1nnc(NC(=O)c2ccc3ccccc3c2)s1	-64*
Cc1[nH]n(-c2ccccc2)c(=O)c1N=Nc1ccc(F)cc1	-81*
Cc1cc(C(=O)CSc2ccc3c(c2)OCCO3)c(C)n1C1CC1	-126*
Cc1ccc(-c2cc(C(=O)NCc3ccco3)no2)cc1	-154*
CCOc1ccc(NC(=O)c2nccnc2CO)cc1	-120*
O=[N+]([O-])c1cc2c(cc1/C=N/Nc1nc(Nc3ccccc3)nc(N3CCCCC3)n1)OCO2	-63*
Clc1ccc(Nc2nc(-c3cccnc3)cs2)cc1	-146*
COc1cc2c(cc1OC)CN(c1ncccc1[N+](=O)[O-])CC2	-88*
O=C(Nc1ccc(N2CCOCC2)c([N+](=O)[O-])c1)c1ccco1	-73*
CN(C)c1cccc(C(=O)NCC(c2ccco2)N(C)C)c1 (configuration not stated)	-75*
Cc1cc(Cl)ccc1Nc1ncccc1C(N)=O	-154*
COc1ccc(Oc2ncnc3sccc23)cc1	-95*
O=C(COc1ccc(F)cc1)Nc1nccs1	-91*
SMILES	aSyn UTR act
CC(=O)N1CCC(=NNc2nc3ccccc3s2)CC1	-215*
O=C(CCl)Nc1ccc(N2CCCCCC2)cc1	-72*
CCOC(=O)c1sc(-c2ccc(Br)cc2)cc1N	-185*
Cc1ccc(C(=O)O/N=C(\N)Cc2ccc([N+](=O)[O-])cc2)c(Cl)c1	-73*
CCCCSc1nc2c(cnn2-c2ccccc2)c(=O)n1N	-119*
Cc1cccn2c(=O)c3cc(C(=O)NCCN4CCOCC4)c(=N)n(CCc4ccccc4)c3nc12	-128*
O=C(Nc1ccccc1Cl)c1cccs1	-71*
O=C(CN1CC(=O)Nc2ccccc21)Nc1ccc(F)c(F)c1	-94*
O=C(COC(=O)C1CC1)c1c[nH]c2ccccc12	-177*
Clc1nc2ccccc2cc1-c1nnn(-c2ccccc2Br)n1	-128*
Cc1c(Cl)cccc1NC(=S)N=Nc1c(O)n(CN2CCOCC2)c2ccccc12	64
O=C(C[n+]1ccc(C(=O)N/N=C/c2ccc(OCc3ccccc3)cc2)cc1)c1ccccc1	-138*
Cc1occc1C(=O)Nc1ccc2c(c1)CCC2	-188*
CCC(=O)n1nc(-c2ccc(Cl)cc2)nc1SC	-104*
CCOC(=O)c1sc(NC(=O)Nc2cccc(Cl)c2)cc1C	-110*
Cc1cc(=O)[nH]c(N/N=C/c2ccccc2Cl)n1	-76*
O=C(NC1CCCCCCC1)c1ccc(Br)cc1	-92*
